Test [1] can be described thus: binders of probe aFSTL3 on microarray, primary screen, stem cell growth factor project, biochemical, small-molecule microarray, fluorescence 635/667 (AID 1064).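 Further: measures binding of the biotinylated anti-FSTL3 antibody to printed compounds.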 The following applies: higher = more signal.
A short description of test [2]: binders from COS7 lysate, DM2A8 probe, primary screen, torsin A project, cell lysate, small-molecule microarray, fluorescence 635/667 (AID 1065). The settings on record: higher = more signal, COS7 lysate expressing mutant human TOR1A.
A short description of test [3]: binders of probe aFGF2 on microarray, primary screen, stem cell growth factor project, biochemical, small-molecule microarray, fluorescence 635/667 (AID 1067).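 Further: measures binding of biotinylated aFGF2 protein to printed compounds on slides; z-score merges feature fluorescence and signal-to-noise across triplicate slides.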 The following applies: higher = more signal.
Test [4] in a line: binders of probe aFGF10 on microarray, primary screen, stem cell growth factor project, biochemical, small-molecule microarray, fluorescence 635/667 (AID 1071).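 Further: score merges 667 nm spot intensity and signal to noise from triplicate slides.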 The following applies: higher = more signal.
Test [5] addresses Neurogenic locus notch homolog protein 2 (Homo sapiens) (UniProt Q04721). The test is described as follows: Notch2 binders on small-molecule microarrays, primary screen, biochemical, small-molecule microarray, 635 nm fluorescence, stem cell growth factors (AID 1073). The settings on record: Notch2 binding, higher = more signal.
The target of test [6] is Pro-neuregulin-1, membrane-bound isoform (Homo sapiens) (UniProt Q02297). The test is described as follows: NRG1 binders on small-molecule microarrays, primary screen, psychiatric disease protein project, biochemical, small-molecule microarray, fluorescence 635/667 (AID 1075).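 Further: score combines 667 nm spot fluorescence with signal to noise.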 The following applies: NRG1 binding, 635 nm fluorescence, higher = more signal.
Test [7] deals with Neuregulin-1 EGF-like domain. Nature of the test: binders of neuregulin-1 EGF-like domain, primary screen, biochemical, small-molecule microarray, 635 nm fluorescence (AID 1081).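 Further: binding of the protein to compounds printed on small-molecule microarray slides.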 The following applies: small-molecule microarray binding, higher = more signal.
A short description of test [8]: FRG1 promoter luciferase signal modulators, primary screen, FRG1 inhibition for FSHD, cell-based, C2C12 myotubes, firefly/Renilla luciferase, luminescence (AID 1084). The following applies: higher = more signal, called active from +8 up or from −8 down.
Test [9] in a line: binders of probe aFST on microarray, primary screen, stem cell growth factor project, biochemical, small-molecule microarray, fluorescence 635/667 (AID 1086).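 Further: score merges 667 nm fluorescence with signal-to-noise of each printed compound spot.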 The following applies: higher = more signal.
Test [10] in a line: binders of probe aHhip on microarray, primary screen, stem cell growth factor project, biochemical, small-molecule microarray, fluorescence 635/667 (AID 1087).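 Further: score merges spot fluorescence at 667nm with spot signal to noise ratio.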 The settings on record: higher = more signal.

Calls of active or inactive are those of the source.

Chain of Neurogenic locus notch homolog protein 2 (Homo sapiens) (Q04721 whole entry, looked up, canonical isoform): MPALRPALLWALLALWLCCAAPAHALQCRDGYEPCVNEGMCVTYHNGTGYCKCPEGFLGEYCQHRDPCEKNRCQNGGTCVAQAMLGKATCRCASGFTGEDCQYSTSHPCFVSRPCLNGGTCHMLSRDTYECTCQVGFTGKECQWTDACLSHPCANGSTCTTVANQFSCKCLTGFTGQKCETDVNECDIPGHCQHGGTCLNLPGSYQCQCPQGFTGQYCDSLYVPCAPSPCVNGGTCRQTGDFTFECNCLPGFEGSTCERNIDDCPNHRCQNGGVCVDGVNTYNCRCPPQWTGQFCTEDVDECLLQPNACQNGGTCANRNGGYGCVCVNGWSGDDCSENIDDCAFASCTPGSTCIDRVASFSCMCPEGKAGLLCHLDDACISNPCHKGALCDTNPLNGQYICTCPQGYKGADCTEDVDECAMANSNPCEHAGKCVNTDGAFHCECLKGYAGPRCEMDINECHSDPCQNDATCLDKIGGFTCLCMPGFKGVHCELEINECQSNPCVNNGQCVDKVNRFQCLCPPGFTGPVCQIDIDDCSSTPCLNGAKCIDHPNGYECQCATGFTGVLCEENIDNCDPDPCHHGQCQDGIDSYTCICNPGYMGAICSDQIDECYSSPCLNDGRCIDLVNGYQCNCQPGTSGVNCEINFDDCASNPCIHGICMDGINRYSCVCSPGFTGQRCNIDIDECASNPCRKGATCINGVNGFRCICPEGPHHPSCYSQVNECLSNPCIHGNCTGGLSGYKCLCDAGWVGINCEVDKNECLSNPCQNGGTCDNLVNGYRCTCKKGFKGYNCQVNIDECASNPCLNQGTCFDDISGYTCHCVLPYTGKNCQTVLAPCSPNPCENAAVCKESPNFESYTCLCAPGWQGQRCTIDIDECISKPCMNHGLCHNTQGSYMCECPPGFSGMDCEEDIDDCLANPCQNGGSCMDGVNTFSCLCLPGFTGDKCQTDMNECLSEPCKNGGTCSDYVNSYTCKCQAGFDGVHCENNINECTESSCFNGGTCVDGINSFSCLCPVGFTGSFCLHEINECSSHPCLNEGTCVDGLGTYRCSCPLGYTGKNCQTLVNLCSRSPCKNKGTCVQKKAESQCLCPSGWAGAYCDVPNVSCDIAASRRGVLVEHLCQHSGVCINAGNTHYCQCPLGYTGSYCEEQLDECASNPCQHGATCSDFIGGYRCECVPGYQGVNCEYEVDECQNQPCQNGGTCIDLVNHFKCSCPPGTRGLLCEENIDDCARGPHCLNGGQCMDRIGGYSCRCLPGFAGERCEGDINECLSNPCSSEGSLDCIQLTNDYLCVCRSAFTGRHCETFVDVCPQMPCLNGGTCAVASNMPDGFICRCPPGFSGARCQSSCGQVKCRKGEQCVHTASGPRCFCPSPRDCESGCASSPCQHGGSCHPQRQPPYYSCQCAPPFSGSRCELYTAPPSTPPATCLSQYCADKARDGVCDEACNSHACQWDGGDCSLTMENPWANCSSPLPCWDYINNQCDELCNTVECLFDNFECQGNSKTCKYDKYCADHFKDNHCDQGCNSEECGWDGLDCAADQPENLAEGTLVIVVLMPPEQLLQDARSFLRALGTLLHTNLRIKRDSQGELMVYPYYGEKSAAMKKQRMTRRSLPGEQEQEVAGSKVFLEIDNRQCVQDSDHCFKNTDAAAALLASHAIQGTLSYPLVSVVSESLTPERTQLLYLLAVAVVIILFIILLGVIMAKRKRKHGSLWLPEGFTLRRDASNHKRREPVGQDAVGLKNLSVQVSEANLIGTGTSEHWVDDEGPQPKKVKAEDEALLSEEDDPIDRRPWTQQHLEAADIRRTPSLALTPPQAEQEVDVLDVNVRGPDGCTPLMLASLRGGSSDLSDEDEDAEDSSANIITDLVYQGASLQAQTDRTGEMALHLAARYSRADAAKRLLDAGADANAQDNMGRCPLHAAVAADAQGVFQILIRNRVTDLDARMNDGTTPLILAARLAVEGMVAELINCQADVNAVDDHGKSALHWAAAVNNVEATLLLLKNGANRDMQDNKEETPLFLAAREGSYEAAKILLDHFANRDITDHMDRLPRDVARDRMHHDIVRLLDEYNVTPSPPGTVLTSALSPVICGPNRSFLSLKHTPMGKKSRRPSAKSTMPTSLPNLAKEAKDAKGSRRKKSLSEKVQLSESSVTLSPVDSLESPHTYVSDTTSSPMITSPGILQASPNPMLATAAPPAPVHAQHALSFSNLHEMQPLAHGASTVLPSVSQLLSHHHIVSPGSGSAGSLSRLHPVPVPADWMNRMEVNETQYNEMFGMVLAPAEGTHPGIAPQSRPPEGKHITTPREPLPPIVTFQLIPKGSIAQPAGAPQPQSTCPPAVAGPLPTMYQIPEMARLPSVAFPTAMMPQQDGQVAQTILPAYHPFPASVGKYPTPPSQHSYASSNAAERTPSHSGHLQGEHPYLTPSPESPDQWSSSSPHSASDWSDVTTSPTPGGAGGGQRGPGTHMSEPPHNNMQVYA
Chain of Pro-neuregulin-1, membrane-bound isoform (Homo sapiens) (Q02297 whole entry, looked up, the tested form may be a part, canonical isoform): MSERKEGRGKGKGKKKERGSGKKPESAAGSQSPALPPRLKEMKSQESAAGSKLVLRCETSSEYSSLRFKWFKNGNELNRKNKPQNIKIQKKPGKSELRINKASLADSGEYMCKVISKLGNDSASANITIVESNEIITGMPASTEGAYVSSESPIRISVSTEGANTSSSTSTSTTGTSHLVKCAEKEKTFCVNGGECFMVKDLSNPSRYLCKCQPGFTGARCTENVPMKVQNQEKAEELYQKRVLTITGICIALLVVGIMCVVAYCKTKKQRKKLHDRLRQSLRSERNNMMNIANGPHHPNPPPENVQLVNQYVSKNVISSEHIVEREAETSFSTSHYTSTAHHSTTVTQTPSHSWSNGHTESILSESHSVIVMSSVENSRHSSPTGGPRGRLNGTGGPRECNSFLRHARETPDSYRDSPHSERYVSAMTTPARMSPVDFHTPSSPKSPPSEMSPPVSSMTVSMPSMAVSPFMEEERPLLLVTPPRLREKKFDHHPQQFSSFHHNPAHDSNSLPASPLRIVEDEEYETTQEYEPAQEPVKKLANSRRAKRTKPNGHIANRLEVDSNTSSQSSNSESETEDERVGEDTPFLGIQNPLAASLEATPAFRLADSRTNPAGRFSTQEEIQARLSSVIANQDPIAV

With `C=C(CCCC)/C(=C/C[C@@H](OC(C)=O)c1ccccc1OCCO)c1cc(C(=O)OC)ccc1OC`, the composite z-score was 0.0248 in [1]; -0.0044 in test [2]; -0.0996 in test [3]; 0.187 in [4]; -0.659 in test [5]; -0.0693 in test [6]. Also, the composite z-score in test [7] is -0.0487; in [9] it was -0.38; in [10], -0.271. Moreover, the z-score in test [8] is 0.549 (inactive).
For `O=C1OCCC=C[C@H]2OC34C=CCN(Cn5nnc6ccccc65)C(=O)[C@H]3N(CCO)C(=O)[C@@H]4C12` (stereo not given in full), the composite z-score in [1] is -0.254; in test [2] it was -0.4; in test [3], -0.219; in test [4] it was -0.308; in test [5], -1.06; in [6] it was 0.0802. Moreover, the composite z-score in [7] is 1.13; in test [9] it was -0.8; in test [10], -0.226. The z-score in [8] was 0.684 (inactive).
Take `[N-]=[N+]=Nc1ccccc1C[C@@]1(C(=O)N2CCCCC2)N=C(c2ccc(OCCCO)cc2)O[C@@H]1c1ccccc1N=[N+]=[N-]`: the composite z-score in [1] worked out at 1.23; in test [2] it was 0.436; in test [3], 0.286; in test [4] it was 0.758; in test [5], 1.6; in test [6] it was 0.429. Besides, the composite z-score in test [7] is 1.17; in test [9] it was 1.14; in [10], -0.121. In addition, the z-score in [8] is -2.04 (inactive).
For `O=C(CS)NCCCCCNC(=O)[C@H]1C[C@H]2C(=O)NCC(=O)N2[C@H]1c1cccc(OCCO)c1`, the composite z-score in test [1] was 0.656; in test [2] it was -0.498; in test [3] it was -0.0579; in [4] it was -0.461; in [5], -1.2; in [6], 1.33. In addition, the composite z-score in [7] is 0.375; in test [9] it was -0.793; in test [10], -0.176. The z-score in [8] is 3.3 (inactive).
For `C=CCC(OC(C)=O)[C@@H]1[C@@H](N(Cc2ccc(-c3ccccc3)cc2)C(=O)Cc2ccc(F)cc2)c2cc(OCCCO)ccc2N1C(=O)c1ccc2ccccc2c1` (stereo not given in full), the composite z-score in test [1] was -0.313; in [2], 0.273; in test [3], -0.0222; in test [4], -0.0326; in [5], 0.166; in test [6] it was -0.158. In addition, the results for the composite z-score in [7], in test [9] and in test [10] were -0.31, 0.0263 and -0.226, respectively. In addition, the z-score in [8] is 0.375 (inactive).
On to `COc1ccc([Si](C)(C)[C@@H]2[C@@H](CCO)O[C@]3(C(=O)N(Cc4cccc(N5CCOC5=O)c4)c4ccccc43)[C@H]2C)cc1`, for which the composite z-score in test [1] was 0.0806; in [2], 0.229; in test [3] it was -0.0704; in test [4], 0.289; in test [5], 1.03; in test [6], 0.775. For the same compound, the values for the composite z-score in [7], in test [9] and in test [10] were 0.953, 0.0855 and -0.156, respectively. Also, in [8], the z-score was -1.65 (inactive).
On to `CN(C)CCCCCCNC(=O)[C@@H]1C[C@@H]2C(=O)N[C@@H](CCCC[N+](C)(C)C)C(=O)N2[C@@H]1c1ccc(O)cc1`, for which the composite z-score was -0.725 in [1]; 0.601 in [2]; -0.183 in test [3]; -0.0779 in test [4]; -1.07 in test [5]; 0.334 in test [6]. Also, the composite z-score is 1.25 in test [7], -0.334 in test [9] and -0.865 in [10]. Moreover, the z-score in test [8] is 4.62 (inactive).
As to `O=C1NC(=O)C2C1C=CC(C(O)C=Cc1ccc([N+](=O)[O-])cc1)N2Nc1ccc(Cl)cc1Cl` (stereo not given), the composite z-score in [1] was 1.03; in [2], 0.723; in test [3], 0.136; in test [4], 0.797; in [5], 1.69; in test [6], 1.87. Also, the composite z-score was determined as 1.12 in test [7], 0.939 in test [9] and 0.206 in [10]. In addition, the z-score in [8] is 0.0592 (inactive).
Regarding `CCCCCCc1nc(-c2ccc(-c3ccc(Cl)c(Cl)c3)o2)cc2c1[Si](C(C)C)(C(C)C)O[C@H]2c1ccccc1`, the composite z-score in test [1] was 0.0771; in test [2], -0.543; in test [3], -0.116; in test [4], -0.379; in [5] it was -0.797; in test [6], 0.501. The composite z-score in test [7] was -0.412; in test [9], -0.265; in test [10] it was 0.0505. In addition, the z-score in [8] was 0.213 (inactive).
Consider `CN(C)CCCC[C@@H]1NC(=O)[C@H]2C[C@@H](C(=O)NCCCCCN)[C@@H](c3cccc(OCCO)c3)N2C1=O`, for which the composite z-score in test [1] was 1.88; in [2], 2.19; in test [3], 0.269; in [4], 0.558; in [5], 1.12; in test [6], 2.28. For the same compound, the composite z-score in test [7] stood at 1.3; in [9], 1.75; in [10], 1.16. Moreover, in test [8], the z-score was -0.0269 (inactive).
Turning to `CC(C)N1CC=CC23O[C@@H]4C=CCOC(=O)[C@@H]4[C@H]2C(=O)N(CCCCCO)[C@@H]3C1=O` (stereo not given in full), the composite z-score in [1] is -0.354; in test [2] it was 0.272; in test [3] it was -0.153; in [4] it was -0.267; in [5], -0.669; in [6], 0.24. In addition, the composite z-score was 1.27 in test [7], -0.308 in test [9] and -0.132 in [10]. Further, in test [8], the z-score was -0.907 (inactive).
As to `COc1cc(OC)c(C(O)C2C=CC3C(=O)NC(=O)C3N2Nc2ccccn2)cc1Br` (stereo not given), the composite z-score in test [1] was 0.159; in [2], 0.56; in [3], -0.0494; in test [4], 0.561; in test [5], 1.24; in test [6], 1.48. Besides, the composite z-score in test [7] was 1.44; in test [9], 0.0594; in test [10], -0.141. In addition, the z-score in [8] was 1.21 (inactive).
For the compound `Cc1ccc(C2C3C(=O)CC4C(=O)N(c5ccccc5)C(=O)C4C3CN2S(=O)(=O)c2ccc(C)cc2)cc1` (stereo not given), the composite z-score came out at 0.469 in [1]; 0.204 in test [2]; 0.292 in test [3]; 0.59 in [4]; 1.57 in test [5]; 1.25 in test [6]. Further, the composite z-score in test [7] was found to be 1.32; in test [9] it was 1.58; in test [10] it was 0.365. In [8], the z-score was 0.0035 (inactive).
For the compound `COCCOC(=O)N1C(=O)[C@@]2(c3cc(C#CCCO)ccc31)[C@H](c1ccc(OCCO)cc1)N1[C@H](c3ccccc3)[C@H](c3ccccc3)OC(=O)[C@H]1[C@@H]2C(N)=O`, the composite z-score in test [1] was -0.139; in test [2] it was 0.947; in test [3] it was -0.0182; in test [4], 0.916; in [5] it was 1.16; in [6], 0.741. Moreover, the results for the composite z-score in [7], in test [9] and in [10] were 1.23, 0.177 and -0.239, respectively. Also, the z-score in [8] was -0.485 (inactive).
On to `C=CCNC(=O)[C@H]1[C@@H]2C(=O)O[C@@H](c3ccccc3)[C@@H](c3ccccc3)N2[C@@H](c2ccc(O)cc2)[C@]12C(=O)Nc1ccc(C#CCCO)cc12`, for which the composite z-score in [1] was -0.107; in test [2], -1.51; in [3], -0.122; in test [4] it was -0.0819; in [5], -0.697; in [6] it was 1.01. The composite z-score in test [7] is 0.732; in test [9] it was 0.33; in [10] it was -0.0994. Further, the z-score in [8] was -3.71 (inactive).
Regarding `CC1CC/C=C\[C@H]2OC34C=CCN(c5ccc6ccccc6c5)C(=O)[C@H]3N(CCO)C(=O)[C@@H]4C2C(=O)O1` (stereo not given in full), the composite z-score in [1] was -0.17; in [2] it was 0.122; in test [3], -0.0996; in test [4], 0.0867; in test [5], -1.18; in [6], -0.378. In addition, the composite z-score in test [7] was 0.868; in test [9], -0.358; in [10] it was 1.74. In addition, in test [8], the z-score is 0.571 (inactive).

The values above are taken from PubChem BioAssay.
